# Results from PubChem BioAssay (NCI).
# Compounds without any hit were thinned out: in the full panel of roughly 83,000, 20% have a hit.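 Negative percent growth values reflect cell death: -40 means 40% of the cells present at the start died, and -100 means all died.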 A number with no mark means an inactive call. Activity calls are given as the source filed them.
# Test system: CAKI-1 renal
# Assay: NCI-60 one-dose screen, 48 h (100 = growth as untreated, 0 = no growth, -100 = all killed)
# Conditions: 10 µM
# Description: Growth inhibition of the CAKI-1 human tumor cell line is measured as a screen for anti-cancer activity. Cells are grown in 96 well plates and exposed to the test compound for 48 hours. Compounds are tested at a single concentration, which is 10^-5 M for most compounds. The reported endpoint is percent growth (GI% or GIPRCNT), where numbers from 0 - 100% represent growth inhibition, and numbers from -100% - 0 represent cell death. For example, a value of 40 represents 60% growth inhibition. A value of 0 means no net growth occurred over the course of the experiment. A value of -40 indicates 40% of cells at the beginning of the experiment died by the end of the experiment. A value of -100 means all cells are dead at the end of the experiment.
# NCI-60 Human Tumor Cell Lines Screen was performed using the standard one-dose NCI protocol, which is described in more detail at https://dtp.cancer.gov/discovery_development/nci-60/default.htm.
# Compounds with GIPRCNT values below 10 were considered active. Activity score was based on GIPRCNT using the following formula: […]
# Score is 0 for GIPRCNT values of 100 or above, 50 for GIPRCNT values of 0, and 100 for GIPRCNT values of -100.
row,SMILES,growth
1,c1ccc([Se]CCCN2CCN(CCC[Se]c3ccccc3)CC2)cc1,-23.6% (active)
2,O=C(Nc1ccc(-n2ccc3c(NC(=O)c4ccccc4)nccc32)cc1)Nc1cccc(C(F)(F)F)c1,68.6%
3,C[C@@H]1CC2C3C[C@H](F)C4=CC(=O)C=C[C@]4(C)[C@@]3(F)[C@@H](O)C[C@]2(C)[C@@]1(O)C(=O)CO (stereo not given in full),75.8%
4,Nc1ccc(S(=O)(=O)Nc2ccnn2-c2ccccc2)cc1,92.7%
5,COc1ccc(OCC(O)CN2CCN(c3ccc(Cl)cc3)CC2)cc1 (stereo not given),79.9%
6,C=C1c2c(Cl)ccc(O)c2C(O)=C2C(=O)[C@]3(O)C(O)=C(C(N)=O)C(=O)[C@@H](N(C)C)[C@@H]3[C@@H](O)[C@H]12,3.62% (active)
7,O=C(NCCNc1nccc(-c2c(-c3cccc(O)c3)nc3sccn23)n1)c1cccc(C(F)(F)F)c1,75.6%
8,O=C(NCCNc1nccc(-c2c(-c3cccc(O)c3)nc3sccn23)n1)c1cc(N2CCOCC2)cc(C(F)(F)F)c1,82.5%
9,O=S1(=O)N(CCNc2nccc(-c3c(-c4cccc(O)c4)nc4sccn34)n2)CCN1Cc1ccccc1,39.4%
10,COc1ccc(-c2nn(-c3ccc(NC(=O)c4ccc(Cl)c(C(F)(F)F)c4)cc3)cc2-c2ccncc2)cc1Cl,-33.6% (active)
11,CN(CCNCc1ccccn1)CCNCc1ccccn1,-42% (active)
12,CC(NCCC(c1ccccc1)c1ccccc1)c1ccccc1 (stereo not given),42.3%
13,CC(=O)N1N=C2N(Cc3ccccc3)C(=O)c3c(sc4c3CCCC4)N2C1c1cn(-c2ccccc2)nc1-c1ccc(Cl)cc1 (stereo not given),101%
14,O=C(Nc1ccc(-n2ccc3c(NC(=O)c4ccccc4)nccc32)cc1)c1ccc(Cl)c(C(F)(F)F)c1,26.3%
15,O=c1c2ccccc2[nH]n1Cc1ccc2c(c1)OCO2,104%
16,CN(C)c1ccc(/C=c2\s/c(=C\C(=O)C(C)(C)C)[nH]c2=O)cc1,97.8%
17,COc1cc(Nc2ncccc2C(=O)Nc2nc3ccc(F)cc3s2)cc(OC)c1OC,18.4%
18,Cc1cn(-c2cc(C(=O)Nc3cccc(-n4ccc5c(NC(=O)c6ccccc6)nccc54)c3)cc(C(F)(F)F)c2)cn1,2.7% (active)
19,COc1ccc(-c2nn(-c3cccc(Cl)c3)cc2-c2cc(-c3ccc(Br)cc3)[nH]c(=O)c2C#N)cc1,82.9%
20,Nc1ncnc2c1ncn2C1OC(COC(c2ccccc2)(c2ccccc2)c2ccccc2)C(O)C1O (stereo not given),57.7%

row,SMILES,growth
1,CCN(CC)CCN1C(=O)c2c(c3c4ccccc4[nH]c3c3[nH]c4ccccc4c23)C1=O,87.9%
2,Cc1ccc[n+](CC(=O)c2cccc3ccccc23)c1,100%
3,CCCN1C(=O)CSC1=Nc1ccc2cc3ccc(N=C4SCC(=O)N4CCC)cc3nc2c1,36%
4,CC(C)C1(C(C)C)NC(=O)NC1=O,88.9%
5,CCC(CC(C)C)Nc1ccc(NC(CC)CC(C)C)cc1 (stereo not given),99.1%
6,COc1ccc2c(c1)C(=O)/C(=C/c1cccc(OCC(=O)c3ccccc3)c1)O2,-98.1% (active)
7,CC[C@H]1[C@@H]2C=C[C@@H]3[C@H]4C/C=C\C(=O)NCCC[C@@H]5NC(=O)/C(=C(O)/C=C/[C@@H]4C[C@@H]3[C@H]2C[C@H]1C)C5=O,-41.3% (active)
8,CCOc1ccc(Cc2nccc3cc(OCC)c(OCC)cc23)cc1OCC,48%
9,COc1ccc(C[C@H](N)C(=O)N[C@@H]2[C@@H](CO)OC(n3cnc4c(N(C)C)ncnc43)[C@@H]2O)cc1 (stereo not given in full),42.8%
10,COc1cc(C(=O)C[n+]2ccccc2)ccc1OC(C)=O,99.3%
11,O=S(=O)(CCN1CCOCC1)Nc1cc(-c2ccc3ncnc(Nc4ccc(F)c(Cl)c4)c3c2)cnc1Cl,17%
12,COc1cccc(-c2nc3sccn3c2-c2ccnc(NCCNC(=O)Nc3cccc(C(F)(F)F)c3)n2)c1,40%
13,OC[C@@H](O)C(O[C@@H]1O[C@H](CO)[C@H](O)[C@H](O)[C@H]1O)[C@H](O)[C@@H](O)CO (stereo not given in full),92.9%
14,O=C(O)c1cccc2oc(-c3ccccc3O)nc12,42.3%
15,CC(Cc1cccc(C(F)(F)F)c1)NCCOC(=O)c1ccccc1 (stereo not given),87.4%
16,O=[N+]([O-])c1cccc(C2c3ccccc3Oc3ccccc32)c1,72.4%
17,CCCCCCCCCCCCCCCC(=O)NS(=O)(=O)OC[C@H]1O[C@@H](n2cnc3c(N)ncnc32)[C@H](O)[C@@H]1O,-61.4% (active)
18,CN[C@@H](CCCNC(N)=NC/C=C(/C)CCC=C(C)C)C(=O)N(C)[C@@H](CCCNC(N)=NCC=C(C)C)C(=O)N[C@H](C)[C@H](OS(=O)(=O)O)c1ccc(OS(=O)(=O)O)c(COS(=O)(=O)O)c1,106%
19,COc1ccc(CCNC=O)cc1OC,100%
20,O=C(Nc1ccc(-n2cc(-c3ccncc3)c(-c3ccc(O)c(Cl)c3)n2)cc1)c1cc(Cl)cc(Cl)c1,45.8%
